Holding throughout (test): cell viability relative to vehicle control; higher = less cytotoxic
Common to all, as to details: 10 µM

One test relates to K562. Summed up: (§1)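 Mutant clones made by CRISPR editing and their isogenic wild-type counterparts, from four leukaemia lines, were exposed to a single 10 µM dose of each library compound for 48 h. The supernatant was then removed and CellTiter-Glo luminescence was read. Viability was reported as percent of the on-plate vehicle control.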
Another test concerns MARIMO. The gist of the method:
as §1

A further test concerns MOLM14. The gist of the method:
as §1

The next test deals with OCI-AML2. Summed up:
as §1

Several values for one entry are separate records, joined by “and”; a condition that tells them apart may be missing. Identical values can stand only once. Counter-ions that a name gives are not always drawn.

As usually defined, the cell viability is a read-out of living cells in per cent, often relative to untreated cells.

For the compound `C[C@@H]1COCCN1c1cc(C2(S(C)(=O)=O)CC2)nc(-c2cccc3[nH]ccc23)n1`, the cell viability with K562 (SRSF2 genotype: SRSF2 P95H/wt) was 8.63% and 11.6%; in the test with K562 (SRSF2 genotype: SRSF2 wt/wt) it was 8.6%; in the test on MARIMO (SRSF2 genotype: SRSF2 P95H/wt), 20.2%; in the test with MARIMO (SRSF2 genotype: SRSF2 wt/wt) it was 18%; in the test with MOLM14 (SRSF2 genotype: SRSF2 P95H/wt), 22.2%; with MOLM14 (SRSF2 genotype: SRSF2 wt/wt) it was 7.72%. Also, the cell viability in the test on OCI-AML2 (SRSF2 genotype: P95H/wt) stood at 16.2%; in the test on OCI-AML2 (SRSF2 genotype: wt/wt) it was 18.7%.

Regarding `CN1CCN2c3ccccc3Cc3ccccc3C2C1` (stereo not given) [Mianserin HCl], the cell viability is 92.5% and 97.9% in the test on K562 (SRSF2 genotype: SRSF2 P95H/wt); 92.2% with K562 (SRSF2 genotype: SRSF2 wt/wt); 83.7% in the test on MARIMO (SRSF2 genotype: SRSF2 P95H/wt); 86.5% with MARIMO (SRSF2 genotype: SRSF2 wt/wt); 93.5% in the test with MOLM14 (SRSF2 genotype: SRSF2 P95H/wt); 97.8% in the test with MOLM14 (SRSF2 genotype: SRSF2 wt/wt). Besides, the cell viability in the test on OCI-AML2 (SRSF2 genotype: P95H/wt) stood at 91.2%; in the test on OCI-AML2 (SRSF2 genotype: wt/wt), 86.4%.

On to `NS(=O)(=O)NCCNc1nonc1/C(=N/O)Nc1ccc(F)c(Br)c1`, for which the cell viability is 97.2% and 102% in the test on K562 (SRSF2 genotype: SRSF2 P95H/wt); 95.5% in the test on K562 (SRSF2 genotype: SRSF2 wt/wt); 102% in the test with MARIMO (SRSF2 genotype: SRSF2 P95H/wt); 104% in the test with MARIMO (SRSF2 genotype: SRSF2 wt/wt); 103% in the test on MOLM14 (SRSF2 genotype: SRSF2 P95H/wt); 100% in the test with MOLM14 (SRSF2 genotype: SRSF2 wt/wt). The cell viability with OCI-AML2 (SRSF2 genotype: P95H/wt) was 106%; with OCI-AML2 (SRSF2 genotype: wt/wt) it was 109%.

`COc1c2occc2cc2ccc(=O)oc12` [Methoxsalen (Oxsoralen)]: the cell viability in the test with K562 (SRSF2 genotype: SRSF2 P95H/wt) is 108% and 106%; with K562 (SRSF2 genotype: SRSF2 wt/wt), 107%; in the test with MARIMO (SRSF2 genotype: SRSF2 P95H/wt), 106%; with MARIMO (SRSF2 genotype: SRSF2 wt/wt) it was 106%; with MOLM14 (SRSF2 genotype: SRSF2 P95H/wt) it was 105%; in the test on MOLM14 (SRSF2 genotype: SRSF2 wt/wt) it was 111%. The cell viability with OCI-AML2 (SRSF2 genotype: P95H/wt) came to 98.1%; in the test with OCI-AML2 (SRSF2 genotype: wt/wt) it was 107%.

With `Cn1c(N2CCCCS2(=O)=O)nc(C(=O)NCc2ccc(F)cc2)c(O)c1=O`, the cell viability worked out at 110% in the test with K562 (SRSF2 genotype: SRSF2 P95H/wt); 113% in the test on K562 (SRSF2 genotype: SRSF2 wt/wt); 108% in the test on MARIMO (SRSF2 genotype: SRSF2 P95H/wt); 115% in the test with MARIMO (SRSF2 genotype: SRSF2 wt/wt); 112% in the test with MOLM14 (SRSF2 genotype: SRSF2 P95H/wt); 111% in the test with MOLM14 (SRSF2 genotype: SRSF2 wt/wt). Besides, the cell viability with OCI-AML2 (SRSF2 genotype: P95H/wt) was 112%; in the test with OCI-AML2 (SRSF2 genotype: wt/wt), 102%.

As to `C[C@]12CC[C@@H]3c4ccc(O)cc4C[C@@H](CCCCCCCCC[S+]([O-])CCCC(F)(F)C(F)(F)F)[C@H]3[C@@H]1CC[C@@H]2O` (stereo not given in full) [Fulvestrant (Faslodex)], the cell viability was 86% and 87.5% with K562 (SRSF2 genotype: SRSF2 P95H/wt); 79.5% in the test with K562 (SRSF2 genotype: SRSF2 wt/wt); 77.1% in the test with MARIMO (SRSF2 genotype: SRSF2 P95H/wt); 87% with MARIMO (SRSF2 genotype: SRSF2 wt/wt); 93.1% with MOLM14 (SRSF2 genotype: SRSF2 P95H/wt); 89.1% in the test with MOLM14 (SRSF2 genotype: SRSF2 wt/wt). For the same compound, the results for the cell viability in the test with OCI-AML2 (SRSF2 genotype: P95H/wt) and in the test with OCI-AML2 (SRSF2 genotype: wt/wt) were 91.4% and 96.7%, respectively.

As for `C[C@H](Nc1ncnc2[nH]cnc12)c1cc2ccc(F)cc2nc1-c1ccccn1`, the cell viability with K562 (SRSF2 genotype: SRSF2 P95H/wt) was 90.3% and 89.3%; in the test with K562 (SRSF2 genotype: SRSF2 wt/wt), 91.5%; with MARIMO (SRSF2 genotype: SRSF2 P95H/wt), 81.5%; in the test with MARIMO (SRSF2 genotype: SRSF2 wt/wt), 85%; in the test on MOLM14 (SRSF2 genotype: SRSF2 P95H/wt), 69.2%; in the test on MOLM14 (SRSF2 genotype: SRSF2 wt/wt), 67%. Moreover, the cell viability in the test with OCI-AML2 (SRSF2 genotype: P95H/wt) was 64.5%; with OCI-AML2 (SRSF2 genotype: wt/wt) it was 73.4%.

For `COC(=O)C1=C(C)NC(C)=C(C(=O)OC)C1c1ccccc1[N+](=O)[O-]` [Nifedipine (Adalat)], the cell viability in the test with K562 (SRSF2 genotype: SRSF2 P95H/wt) was 76.5% and 90.2%; in the test on K562 (SRSF2 genotype: SRSF2 wt/wt) it was 80.8%; in the test with MARIMO (SRSF2 genotype: SRSF2 P95H/wt), 57.5%; with MARIMO (SRSF2 genotype: SRSF2 wt/wt) it was 51.7%; in the test with MOLM14 (SRSF2 genotype: SRSF2 P95H/wt) it was 49.3%; in the test with MOLM14 (SRSF2 genotype: SRSF2 wt/wt), 49.5%. For the same compound, the results for the cell viability with OCI-AML2 (SRSF2 genotype: P95H/wt) and in the test with OCI-AML2 (SRSF2 genotype: wt/wt) were 29.4% and 48.4%, respectively.

With `Cc1ccccc1-c1cc(N2CCN(C)CC2)ncc1N(C)C(=O)C(C)(C)c1cc(C(F)(F)F)cc(C(F)(F)F)c1` [Netupitant], the cell viability in the test with K562 (SRSF2 genotype: SRSF2 P95H/wt) was 90.3% and 95.2%; with K562 (SRSF2 genotype: SRSF2 wt/wt), 94.6%; in the test with MARIMO (SRSF2 genotype: SRSF2 P95H/wt) it was 104%; with MARIMO (SRSF2 genotype: SRSF2 wt/wt), 93.8%; in the test with MOLM14 (SRSF2 genotype: SRSF2 P95H/wt), 107%; with MOLM14 (SRSF2 genotype: SRSF2 wt/wt) it was 98.4%. The cell viability came to 70.3% in the test with OCI-AML2 (SRSF2 genotype: P95H/wt) and 75.3% in the test with OCI-AML2 (SRSF2 genotype: wt/wt).

Turning to `O=C(NC1CCN(CCCCC2(C(=O)NCC(F)(F)F)c3ccccc3-c3ccccc32)CC1)c1ccccc1-c1ccc(C(F)(F)F)cc1` [Lomitapide Mesylate], the cell viability with K562 (SRSF2 genotype: SRSF2 P95H/wt) is 0.41% and 0.38%; in the test with K562 (SRSF2 genotype: SRSF2 wt/wt), 0.33%; in the test with MARIMO (SRSF2 genotype: SRSF2 P95H/wt), 0.5%; in the test on MARIMO (SRSF2 genotype: SRSF2 wt/wt), 0.68%; with MOLM14 (SRSF2 genotype: SRSF2 P95H/wt), 0.26%; in the test with MOLM14 (SRSF2 genotype: SRSF2 wt/wt) it was 0.3%. The results for the cell viability in the test on OCI-AML2 (SRSF2 genotype: P95H/wt) and in the test with OCI-AML2 (SRSF2 genotype: wt/wt) were 0.27% and 0.3%, respectively.

The values are drawn from the supplement of paper PMC10981050.
